Assay outcomes as filed in PubChem.
This is a sample that favours compounds with a hit; in the whole collection about 5.1% have one here.
ANO1 block – mouse TMEM16A channel inhibition, primary screen; Q8BHY3; HEK293 TMEM16A/YFP iodide influx fluorescence, ionomycin; normalized B-score (activity score, 25-100; higher = stronger inhibition) at 10 µM; 310,000 compounds, 1.2% hits;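 active = ratio plate-corrected score three or more library SD toward inhibition, starting fluorescence score within five deviations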;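 also: score derived from kinetic fluorescence span divided by baseline fluorescence per well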
NR3A LBD binder – modulators (binders) of human NR3A ligand-binding domain. 340,000 compounds, 2.5% hits. NR3A LBD differential scanning fluorimetry, Tm shift; 0% = protein alone, 100% = glycine-bound protein. Tm shift relative to glycine control, % at 25 µM;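 active = melting temperature shift of at least 10% of the positive control shift, at one fixed dose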
MPTP block – permeability transition pore inhibition. isolated mouse mitochondria, Ca2+ swelling absorbance, 30 min. inhibition, % at 10 µM. 360,000 compounds, 1.4% hits;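 active = inhibition of 50% or more, scaled per plate between neutral and stimulator controls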;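 also: 0% = DMSO wells given calcium and 100% = 1 mM EGTA wells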
CRFR2-BP ag – CRF-BP/CRF-R2 complex agonism; HEK293 CRF-R2/CRF-BP, calcium dye fluorescence (FLIPR); percent of saturating CRF peptide response; activation, % at 13.2 µM; 350,000 compounds, 0.46% hits; AID 588473;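 active = activation of at least 50%, plus an integration ratio under a set limit after plate pattern correction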;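 also: plate controls were neutral control wells without compound for no effect and CRF at EC100 for full effect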
CRFR2-BP antag – CRF-BP/CRF-R2 complex antagonism | inhibition, % at 11.8 µM | AID 588475 | 350,000 compounds, 0.59% hits | HEK293 CRF-R2/CRF-BP, CRF-induced calcium fluorescence;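 active = inhibition of the ligand-induced calcium signal above about 50% at the single tested concentration, limit read from the data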
TMEM16A act – mouse TMEM16A channel activation, primary screen. HEK293 TMEM16A/YFP-H148Q/I152L, iodide quench fluorescence; active compounds read low. AID 623877. 340,000 compounds, 0.3% hits. B-score at 10 µM;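 active = fluorescence-ratio B-score plate-corrected deviation score at least 3 library SD below zero, with starting fluorescence score within 5 deviations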;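 also: channel opened by trigger with iodide after compound preincubation; score built on the fluorescence ratio of max minus min over baseline; more negative score means more quench and so TMEM16A activation or potentiation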
Numbers without * were called inactive; i = inactive; x = no result given.

SMILES	ANO1 block	NR3A LBD binder	MPTP block	CRFR2-BP ag	CRFR2-BP antag	TMEM16A act
COCCNC(=O)COc1cc(=O)n(C)c2ccccc12	i	0	1	1	-22	i
COc1ccccc1/C=C(\NC(=O)c1ccccc1)C(=O)NCc1ccco1	i	2	-1	-1	-1	i
O=C(Nc1ccc(CN2CCCCC2)cc1)Nc1ccccc1Cl	i	1	0	5	-15	i
COC(=O)C1=C(Nc2ccccc2NS(=O)(=O)c2ccc(C(F)(F)F)cc2Cl)CSC1	25*	3	40	1	14	i
C=C(C)C(O)CC/C(C)=C/Cc1c(O)ccc(C(=O)/C=C/c2ccc(O)cc2)c1O (stereo not drawn)	x	15*	3	3	-11	i
COC(=O)c1sccc1NC(=O)Cc1ccc(Br)cc1	i	12*	-1	-1	29	i
CCOc1ccccc1NC(=O)COC(=O)C1COc2ccccc2O1 (stereo not drawn)	x	x	1	0	95*	x
N#CC(c1ccc(F)cc1)c1ccc(C(=O)c2ccccc2)cc1 (stereo not drawn)	100*	-1	0	5	3	i
O=C1NC[C@H](Cc2ccccc2)N(CC2CCN(CCc3ccc(-c4ccccc4)cc3)CC2)C1=O	x	-3	3	-1	3	x
Cc1ccc(Sc2ncccc2NC(=O)c2ccccc2Cl)cc1	i	14*	-1	0	36	i
COc1ccc(NC(=O)CSc2nnc(-c3ccccc3)n2N)cc1	i	0	-1	-4	7	i
CCOC(=O)C1(C)CCN1C(=O)COc1ccccc1 (stereo not drawn)	x	x	0	x	x	x
CC(C)CNS(=O)(=O)c1ccc(CCC(=O)N2CCN(Cc3ccc4c(c3)OCO4)CC2)cc1	100*	1	10	1	-3	i
COc1ccccc1CN1CC(C(=O)NCc2c(F)ccc(C)c2F)CCC1=O (stereo not drawn)	i	0	0	0	0	i
CN1/C(=C/C(=O)c2ccc(Cl)cc2)Sc2cc3c(cc21)OCO3	i	16*	6	28	-13	i
Cc1ccc(C(=O)Nc2cccc([N+](=O)[O-])c2)cc1S(=O)(=O)Nc1cccc(C(=O)O)c1	i	8	-1	-2	29	i
Cc1onc(-c2ccccc2)c1C(=O)OCC(=O)Nc1cccc(Cl)c1	x	13*	12	0	9	i
O=C(NCCc1ccc(OC(F)F)cc1)C1CC(=O)N(c2ccc3c(c2)OCCO3)C1 (stereo not drawn)	x	0	-1	-2	2	i
Cc1nc2ccc(Br)cn2c1C(=O)N/N=C\c1ccccc1Cl	i	-1	-1	0	1	i
C=CCNC(=O)C1CC(=O)N(c2ccc(Br)cc2)C1 (stereo not drawn)	i	-3	-2	-1	-26	i
CCN(CC)C(=O)[C@H]1CC(CC(=O)NC/C=C(\C)CCC=C(C)C)C(=O)N2CCc3c([nH]c4ccccc34)[C@]12C (stereo partly drawn)	x	-3	0	5	49	x
O=C(Nc1cccc(F)c1)c1cccnc1NCCc1ccccc1	i	17*	30	-2	-55	i
CC(C)C[C@H]1CNC(=S)N1CC1CCCN1C[C@H](Cc1ccccc1)N1C[C@H](Cc2ccc(O)cc2)N(CC2CCCCCC2)C1=S (stereo partly drawn)	x	29*	-1	1	-13	x
CCn1c(SCC(=O)Nc2ccc(NC(=O)c3cccs3)cc2)nnc1-c1cccnc1	i	21*	0	-1	-9	i
CN(C)C(=O)CCc1ccc2c3c([nH]c2c1)[C@]1(C)[C@@H](C(=O)N2CCOCC2)C[C@H](CC(=O)NCc2cccc(C(F)(F)F)c2)C(=O)N1CC3	x	0	-2	-1	2	x
SMILES	ANO1 block	NR3A LBD binder	MPTP block	CRFR2-BP ag	CRFR2-BP antag	TMEM16A act
Cc1cc(NC(=O)c2ccc(NC(=O)C3CCCO3)cc2)ccc1Br (stereo not drawn)	i	11*	0	0	2	i
CN(C)S(=O)(=O)c1cc(NC(=O)COC(=O)Cc2ccc(Cl)cc2Cl)ccc1Cl	i	2	3	-2	-3	i
CCOC(=O)c1ccc(NC(=O)c2cccc3c2C(=O)N(CC2CCCO2)C3)cc1 (stereo not drawn)	i	-9	0	82*	60*	i
O=C(CSc1nnc(CNC(=O)c2cccc(C(F)(F)F)c2)o1)NC1CCCC1	i	1	-1	2	-2	i
Brc1ccc(CSc2nnc(-c3ccccn3)n2Cc2ccco2)cc1	i	1	0	0	13	i
Cc1nnsc1C(=O)NC1CCCc2c1cnn2-c1ccc(F)cc1F (stereo not drawn)	i	2	7	6	-4	i
CCC1(C)Cc2ccccc2-c2c1c(=O)n(-c1ccc(C)cc1)c1nnnn21 (stereo not drawn)	i	1	2	2	-14	i
O=c1[nH]c(O)c(/C=C2\C=Nc3ccc(Br)cc32)[nH]1	i	42*	0	-1	-10	i
CC1C(=O)N2CCCc3cc(NC(=O)c4ccccc4F)cc1c32 (stereo not drawn)	i	-2	-1	0	3	i
CCOc1ccccc1NC(=O)c1nnn(CC(=O)Nc2cc(C)cc(C)c2)c1N	i	13*	10	1	-15	i
Cc1cc(NS(=O)(=O)c2ccc(NC(=O)c3c(F)c(F)c(F)c(F)c3F)cc2)nc(C)n1	i	1	0	1	-3	i
CCOc1ccc(-c2c(C(=O)N/N=C/c3ccc(OC(C)C)cc3)nnn2-c2nonc2N)cc1	i	11*	0	4	-200	i
C/C(=C\c1cc2ccccc2o1)C1Nc2cccc3cccc(c23)N1	x	3	3	-3	-12	-18*
Cc1ccc(-c2csc(C(O)c3ccc(F)cc3)n2)cc1C (stereo not drawn)	x	x	3	x	x	x
CCCCn1nnnc1C1(C)CCC(=O)N1CCc1ccccc1F (stereo not drawn)	x	x	1	x	x	x
O=[N+]([O-])c1cccnc1NCCc1c[nH]c2ccccc12	i	1	0	-2	14	i
CCCCNC(=O)C1(C)CCCCN1C(=O)c1csnn1 (stereo not drawn)	x	x	0	x	x	x
O=C(Nc1nc2c(s1)CN(Cc1ccccc1)CC2)c1cccc(S(=O)(=O)N2CCc3ccccc32)c1	i	0	0	93*	-92	i
Nc1cc2c(cc1Cl)-c1ccc(Cl)cc1C2	x	30*	1	-4	-16	x
N#Cc1cc(C(=O)c2ccccc2O)cn(-c2nccs2)c1=O	i	-2	46	239*	-224	i
